# Shn3 inh set2: inhibitors of Schnurri-3 3'UTR reporter in osteoblasts; Clone20 osteoblast Shn3 3'UTR firefly luciferase, 24 h; inhibition, % at 12.5 µM; 360,000 tested, 0.52% active; AID 588674;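 active = mean inhibition of at least 75% with every replicate also reaching 75%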;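 note: 0% = median of neutral control wells and 100% = pilot-screen positive control compound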
# TROY signal inh: TROY signaling inhibition; inhibition, % at 10 µM; Q293 LMP1-TROYcd NF-kB luciferase reporter, 4 h; 360,000 tested, 0.98% active;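 active = compounds whose plate-normalised and pattern-corrected inhibition of the luciferase reporter signal at the single screening dose is 50% or more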
# LMP1 NFkB inh: reduces LMP1-driven NF-kappaB luciferase signal; LMP1-induced NF-kappaB luciferase reporter cells, luminescence; AID 504558; inhibition, % at 12.5 µM; 350,000 tested, 0.69% active; in the data active = inhibition above about 41%;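 note: 0% = neutral control wells and 100% = reference inhibitor control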
# TWEAK-Fn14 inh: blocks TWEAK-Fn14 interaction in a reporter cell assay. TWEAK-stimulated Fn14 reporter cells, luciferase luminescence, 8 h. inhibition, % at 10 µM. 360,000 tested, 2% active; in the data active = inhibition above about 50%
# HIF-2a inh: inhibitors of HIF-2a; 786-0 RCC cells HIF-2a reporter, luciferase luminescence, overnight; inhibition, % at 18.8 µM; 360,000 tested, 0.72% active;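 active = inhibition of the luminescence signal of 40% or more relative to plate controls, in a single-dose primary screen at 18.75 µM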
# MITF TRPM1 inh: inhibitors of MITF-driven TRPM1 promoter in melanoma cells; 330,000 tested, 0.83% active; AID 488899; SK-MEL-5 TRPM1 promoter luciferase, 24 h; inhibition, % at 12.5 µM;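 active = mean inhibition across replicates of 60% or more, whatever share of single replicates reaches that level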
# An asterisk follows results filed as active; · = not tested or not shown. This is a sample that favours compounds with a hit; in the whole collection about 3.4% have one here.
SMILES,Shn3 inh set2,TROY signal inh,LMP1 NFkB inh,TWEAK-Fn14 inh,HIF-2a inh,MITF TRPM1 inh
CC1CC(C)CN(C(=O)CNC(=O)c2ccc3ccccc3c2)C1 (centres undefined),-15,-13,-2,5,-15,6
Cc1cccc(NC2=C/C(=N/S(=O)(=O)c3cccs3)c3ccccc3C2=O)c1,93*,32,-2,97*,7,102*
CCOC(=O)c1c(C)[nH]c(C2=NNC(=Nc3ccccc3)SC2)c1C,-20,38,-6,43,-97,-14
C/C(=N\NC(=O)c1ccc2c(c1)OCCO2)c1ccccc1,5,-37,12,70*,-73,-1
COc1ccccc1Cc1c(-c2ccc(Cl)cc2)nc2c(C)cc(Br)cn12,1,25,·,60*,-51,·
O=C(c1cccs1)c1ccccc1Cc1cccs1,-2,-24,0,92*,-27,-13
CCc1ccc2oc(-c3cccc(N)c3)nc2c1,1,34,-28,75*,-46,-18
CCOCCCNC(=O)/C(C#N)=C/c1ccc([N+](=O)[O-])o1,98*,12,-14,-2,34,61*
CC(=O)c1ccc(NC(=O)c2ccc([N+](=O)[O-])o2)cc1,-66,-10,-36,4,20,18
COc1ccccc1NC(=O)C(C)OC(=O)c1cccc(-n2cnnn2)c1 (centres undefined),-10,0,3,-8,6,1
CCOc1ccc(-c2csc(/C(C#N)=C\c3ccc(O)c([N+](=O)[O-])c3)n2)cc1,-36,71*,-11,104*,-124,10
O=C(NC1CCCC1)c1cc(COc2ccc3ncccc3c2)on1,73,29,28,25,3,17
O=C(NC1=NCCS1)c1ccc(OCC2CCCO2)cc1 (centres undefined),-41,-16,6,39,-70,-25
CC(=O)N1N=C(c2ccco2)CC1c1cccs1 (centres undefined),-12,-6,-12,11,-1,11
COc1cccc(/C=C/c2ccc3cccc(O)c3n2)c1OC,10,48,0,82*,-313,-15
Cc1cccc(N/C=C/C(=O)c2ccc(Cl)cc2)c1,-74,-23,-20,13,-273,-69
CSc1nc(N)nc2c1ncn2CC(=O)NCc1ccccc1,8,21,88*,24,5,0
O=C(O)C1CCC(CNCc2ccccc2Cl)CC1 (centres undefined),11,6,8,56*,8,11
CCN(CC(=O)Nc1ccc(NC(C)=O)cc1)C(=O)c1ccc(COc2ccc(C(C)(C)C)cc2)cc1,45,33,23,53*,-9,11
CC(=O)c1cccc(NC(=S)NC(=O)c2ccccc2Cl)c1,-9,-30,-1,-5,-37,3
CC(=NNC(=O)CSCC(=O)NN=C(C)c1ccccc1)c1ccccc1,9,-4,-6,1,-5,5
CCOc1ccccc1NC(=O)C(=O)N/N=C/c1cc(Br)ccc1O,91*,7,30,14,-1,59
Cc1ccc(-c2nc(CS(=O)(=O)CC(=O)NCCCN(Cc3ccccc3)C(C)C)c(C)o2)cc1,12,16,1,0,2,13
CC1(C)CC(NC(=O)c2ccc(Cl)cc2)CC(C)(C)N1,-13,6,-7,74*,12,-10
CCCOc1ccccc1N/C(=N/c1nc(C)cc(C)n1)NC(=O)COc1ccc(OC)cc1,91*,18,24,53*,10,1
SMILES,Shn3 inh set2,TROY signal inh,LMP1 NFkB inh,TWEAK-Fn14 inh,HIF-2a inh,MITF TRPM1 inh
CCNC(=O)C1CCCN(Cc2ccc(C(=O)OCC)cc2)CC1 (centres undefined),-2,5,·,-8,-4,·
O=C(NCC1CC1)C1Cc2c(-c3ccccc3Oc3ccccc3)ccnc2O1 (centres undefined),-4,-1,·,-3,7,·
COc1ccc(/C=C2\SC(=S)N(CCCC(=O)N3CCCCC3CCO)C2=O)cc1 (centres undefined),8,28,7,34,83*,25
COc1ccc(-n2ncc3c2CC(C)(C)CC3NC(=O)c2cnc(C)cn2)cc1 (centres undefined),4,1,11,-4,-2,3
CCn1c2ccccc2nc2cc3c(cc21)c(Cl)c(=O)c1ccccc13,-4,19,-19,17,54*,·
CCN(CC)CCN1C(=O)c2ccccc2NC1c1ccc(F)cc1 (centres undefined),-12,-5,-3,4,3,2
CCN(CC)c1ccc2c(cc1=O)[C@@H](NC)CCc1cc(OC)c(OC)c(OC)c1-2,33,20,22,11,7,66*
CCOC(=O)C1=C(Cn2cnc3ccccc32)NC(=O)NC1c1cc(C)ccc1C (centres undefined),4,52*,0,11,12,13
Cc1ccc(C(=O)NCCCNC(=O)Cc2ccccc2)cn1,-4,14,2,17,13,-1
O=S(=O)(Nc1nc2ccccc2nc1Nc1ccc2c(c1)OCO2)c1ccccc1,3,41,-3,38,6,6
COc1cc2c(C(=O)N(C)c3ccc(F)cc3)cn(C)c(=O)c2cc1OC,5,10,-3,2,11,3
CCc1nc(N2CCN(C(=O)c3ccccc3)CC2)c2c3c(sc2n1)CCCC3,-53,32,7,28,17,6
O=C(Nc1ccc2c(c1)OCCO2)C1CCCN1C(=O)Nc1ccc(F)cc1 (centres undefined),6,32,-1,59*,15,-21
CN1CCN(c2ccc(NC(=O)c3sc4ccccc4c3Cl)cc2)CC1,-5,60*,13,-30,-108,-12
Cc1cc2c(cc1C)N[C@]1(C[C@H]3CCCC(=O)N4CC[C@@H](C1)[C@@H]34)C(=NC(C)(C)CC(C)(C)C)N2,4,6,2,7,1,-8
Oc1ccc(Br)cc1-c1cc(-c2ccccc2)n[nH]1,5,3,-10,-1,-160,-1
O=C1NC(c2ccc(Cl)cc2Cl)Oc2ccccc21 (centres undefined),-4,-14,3,-11,19,-7
COCCCN1C(=O)C(CC(=O)NCCCCc2ccccc2)CC(C(=O)N2CCOCC2)=C1C (centres undefined),-1,-6,0,-15,11,·
Cc1ccc(S(=O)(=O)c2c(N)n(CCCO)c3nc4ccccc4nc23)cc1,-3,64*,3,28,8,-2
O=C(Nc1ccc(NC(=O)C2CC2)cn1)c1ccccc1,-29,35,8,54*,-58,2
CN(C)c1ccc(CCc2ccc(N)cc2)cc1,32,30,13,44,83*,43
